Measured values from PubChem BioAssay AID2588 (National Center for Advancing Translational Sciences (NCATS), 2010).
Values joined by “and” are separate entries in the source; they are usually repeats but may differ in a detail not shown here. Equal values may be shown once. Inconclusive results are not listed. Active and inactive are the calls of the source. Calls come from the whole dose curve; as a rule, active = well fitted inhibition curve with a large enough effect; inconclusive = small, poorly fitted or top-dose-only effect, or effect the other way; inactive = flat fitted curve, though single readings scatter.

These molecules were tested against Lysosomal acid glucosylceramidase (Homo sapiens) (UniProt P04062) (assay: qHTS Assay for Inhibitors and Activators of N370S glucocerebrosidase as a Potential Chaperone Treatment of Gaucher Disease: Activity in Non-Mutant Spleen Homogenate Using a Red Fluorescent Substrate). Details: red fluorogenic substrate GCase activity; series mostly up to 50.2 µM.
From the text: NIH Chemical Genomics Center [NCGC]
NIH Molecular Libraries Probe Production Centers Network [MLPCN]
Assay Submitter (PI): Wei Zheng
Glucocerebrosidase (GC) catalyzes the hydrolysis of beta-glucocerebroside to glucose and ceramide in lysosomes. Mutations in the glucocerebrosidase gene result in Gaucher disease, an autosomal recessive lysosomal storage disorder. Many of the mutations encountered in patients with Gaucher disease are missense alterations that may cause misfolding, decreased stability and/or mistrafficking of this lysosomal protein. […] These inhibitors include iminosugar analogs and three non-iminosugar inhibitors identified from a previous HTS of 62,000 compounds with the wild type recombinant enzyme. However, the enhancement of enzyme activity by the chaperone action of an enzyme inhibitor must be balanced against the direct inhibition of the enzyme. An enzyme activator could also function as a chaperone by binding to the enzyme and helping to correct its misfolding and mistrafficking. While activators for GC have not yet been identified, they may have better therapeutic potential than inhibitors. Therefore the discovery and development of chemical activators may provide a new strategy for the chaperone therapy.
We have optimized a new assay using N370S mutant GC derived from the spleen of a Gaucher patient. […] In addition, the MLPCN compound library has expanded, which increases the chance of finding new and better probes.
This confirmation assay tests for compound activity in spleen homogenate containing wildtype enzyme using an alternate resorufin-based substrate.
NCGC Assay Protocol Summary:
This is a fluorogenic enzyme assay with resorufin-beta-D-glucopyranoside as the substrate and wildtype glucocerebrosidase from human spleen homogenate as the enzyme preparation. Upon the hydrolysis of this fluorogenic substrate, the resulting product, […] which can be detected by a standard fluorescence plate reader. Data were normalized to the controls for basal activity (without enzyme) and 100% activity (with enzyme). The AC50 values were determined from concentration-response data modeled with the standard Hill equation.
Assay buffer: 50 mM citric acid (titrated with potassium phosphate to pH 5.0), 100 mM potassium chloride, 10 mM sodium chloride, 1 mM magnesium chloride, 0.01% Tween-20.
1536-well assay protocol:
(1) Add 2 ul/well of spleen homogenate (27 ug final)
(2) Add 23 nL compounds in DMSO solution. The final titration was 0.5 nM to 58 uM.
(3) Add 2 ul of substrate (1 mM final)
(4) Incubate at 37C for 40 min.
(5) Add 2 ul stop solution (1M NaOH and 1M Glycine mixture, pH 10)
(6) Detect the assay plate in a ViewLux plate reader (PerkinElmer) with Ex=365 nm and Em=440nm.
Keywords: Glucocerebrosidase, beta-glucosidase, Gaucher Disease, pharmacological chaperone, chaperone therapy, high throughput screening, glucocerebrosidase inhibitor, MLSMR, MLSCN, NIH Roadmap, qHTS and NCGC

Chain of Lysosomal acid glucosylceramidase (Homo sapiens) (P04062 whole entry, looked up): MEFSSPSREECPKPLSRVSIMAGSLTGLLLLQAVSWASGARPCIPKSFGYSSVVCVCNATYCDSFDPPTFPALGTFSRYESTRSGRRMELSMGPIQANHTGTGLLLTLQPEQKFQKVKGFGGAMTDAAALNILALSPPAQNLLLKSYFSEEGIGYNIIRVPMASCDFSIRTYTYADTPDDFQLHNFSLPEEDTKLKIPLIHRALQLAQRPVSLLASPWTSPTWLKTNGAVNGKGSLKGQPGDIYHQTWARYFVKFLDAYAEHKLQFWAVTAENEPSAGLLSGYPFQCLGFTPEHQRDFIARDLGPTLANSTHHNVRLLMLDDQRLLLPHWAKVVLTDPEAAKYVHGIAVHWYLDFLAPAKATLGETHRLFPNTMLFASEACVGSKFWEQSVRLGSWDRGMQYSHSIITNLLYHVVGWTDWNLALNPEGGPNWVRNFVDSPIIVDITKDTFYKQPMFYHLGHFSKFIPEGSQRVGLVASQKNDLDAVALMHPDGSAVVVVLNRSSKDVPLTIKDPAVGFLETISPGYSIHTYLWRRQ

Row | Structure (SMILES) | Potency
1 | O=S(=O)(c1ccc(F)cc1)N1CCN(c2nc(-c3cccs3)nc3ccccc23)CC1 | 0.794 µM (active)
2 | CC(C)(C)C(=O)OCCNc1nc(-c2ccccc2)nc2ccccc12 | 2.24 µM (active)
3 | O=[N+]([O-])c1ccc(S(=O)(=O)N2CCN(c3nc(-c4cccs4)nc4ccccc34)CC2)cc1 | 1.12 µM (active)
4 | O=S(=O)(c1ccc2c(c1)CCCC2)N1CCN(c2nc(-c3cccs3)nc3ccccc23)CC1 | 0.282 µM (active)
5 | O=S(=O)(c1ccc(Cl)cc1)N1CCN(c2nc(-c3cccs3)nc3ccccc23)CC1 | 1.58 µM (active) and 355 nM (active)
6 | CCN(CC)c1cc(C)c2cc(NC(=O)C3CCC(C)CC3)ccc2n1 (stereo not given) | 15.8 µM (active)
7 | O=C(COc1ccccc1[N+](=O)[O-])Nc1ccc(Br)cc1 | inactive
8 | COc1ccc(-c2nc(N3CCN(S(=O)(=O)c4ccc(F)cc4)CC3)c3ccccc3n2)cc1 | inactive
9 | N#Cc1ccc(S(=O)(=O)N2CCN(c3nc(-c4cccs4)nc4ccccc34)CC2)cc1 | 0.794 µM (active)
10 | CC(C)(C)c1ccc(S(=O)(=O)N2CCN(c3nc(-c4cccs4)nc4ccccc34)CC2)cc1 | 1.12 µM (active)
11 | COc1ccccc1OCC(=O)Nc1oc(-c2ccccc2)c(-c2ccccc2)c1C#N | inactive
12 | CCOc1ccccc1NC(=O)CN(c1ccc(C)cc1)S(=O)(=O)c1c(C)noc1C | inactive
13 | Cc1ccc(NC(=O)COc2ccccc2C(=O)Nc2ccccc2)cc1Cl | inactive
14 | O=[N+]([O-])c1ccccc1S(=O)(=O)N1CCN(c2nc(-c3cccs3)nc3ccccc23)CC1 | 0.562 µM (active)
15 | COc1cc(OC)c2c(N)c(C#N)c(C(F)(F)C(F)(F)F)nc2c1 | inactive
16 | O=S(=O)(c1ccccc1Br)N1CCN(c2nc(-c3cccs3)nc3ccccc23)CC1 | 0.562 µM (active)
17 | N=c1c2c(-c3ccccc3)c(-c3ccccc3)n(Cc3ccco3)c2ncn1CCCn1ccnc1 | 12.6 µM (active)
18 | COc1ccc(S(=O)(=O)N2CCN(c3nc(-c4cccs4)nc4ccccc34)CC2)cc1 | 0.355 µM (active)
19 | O=S(=O)(c1ccc(F)cc1)N1CCN(c2nc(-c3cccs3)nc3cc(Cl)ccc23)CC1 | inactive
20 | COc1ccccc1NC(=O)COc1ccccc1C(=O)Nc1ccccc1 | inactive

Row | Structure (SMILES) | Potency
21 | Cc1ccc(S(=O)(=O)N2CCN(c3nc(-c4ccc(F)cc4)nc4cc(Cl)ccc34)CC2)cc1 | inactive
22 | CCc1cc(C(=O)N/N=C/c2c(C)[nH]c3ccccc23)cs1 | inactive
23 | c1ccc2c(NCC3CCCO3)nc(N3CCOCC3)nc2c1 (stereo not given) | inactive
24 | O=S(=O)(c1ccccc1F)N1CCN(c2nc(-c3cccs3)nc3ccccc23)CC1 | 0.501 µM (active)
25 | Cc1ccc(S(=O)(=O)N2CCN(c3nc(-c4cccs4)nc4ccccc34)CC2)cc1 | 0.316 µM (active)
26 | Cc1ccc(-c2nc(N3CCN(S(=O)(=O)c4ccc(F)cc4)CC3)c3ccc(Cl)cc3n2)cc1 | inactive
27 | O=S(=O)(c1cccc(Cl)c1)N1CCN(c2nc(-c3cccs3)nc3ccccc23)CC1 | 1.26 µM (active)
28 | O=[N+]([O-])c1ccccc1S(=O)(=O)N1CCN(c2nc(-c3ccccc3)nc3ccccc23)CC1 | 4.47 µM (active)
29 | CCCCNC(=O)c1ccc(NS(=O)(=O)c2ccccc2)cc1 | inactive
30 | O=S(=O)(c1ccc(C(F)(F)F)cc1)N1CCN(c2nc(-c3cccs3)nc3ccccc23)CC1 | 1.26 µM (active)
31 | CC(=O)c1ccc(S(=O)(=O)N2CCN(c3nc(-c4cccs4)nc4ccccc34)CC2)cc1 | 1.12 µM (active)
32 | Clc1ccccc1-c1nccc(NCc2ccccc2)n1 | 3.98 µM (active)
33 | Cc1cc(C)n2ncc(C(=O)Nc3cccc(O)c3)c2n1 | inactive
34 | O=S(=O)(c1cccc(Br)c1)N1CCN(c2nc(-c3cccs3)nc3ccccc23)CC1 | 1.41 µM (active)
35 | Cc1cc(N2CCOCC2)nc2ccc(NC(=O)C3CCC(C)CC3)cc12 (stereo not given) | 2.82 µM (active)
36 | O=S(=O)(c1ccc(Cl)cc1)N1CCN(c2nc(-c3ccc(F)cc3)nc3cc(Cl)ccc23)CC1 | inactive
37 | Cc1cc(C)cc(N(CC(=O)NC2CCC(C)CC2)S(=O)(=O)c2c(C)[nH]c(=O)[nH]c2=O)c1 (stereo not given) | 0.398 µM (active)
38 | Cc1cc(Nc2cccc(Cl)c2)nc2ccc(NC(=O)C3CCC(C)CC3)cc12 (stereo not given) | inactive
39 | CCCNC(=O)COC(=O)c1ccccc1OCC(=O)Nc1ccc(Br)cc1 | inactive
40 | O=S(=O)(c1cccc(C(F)(F)F)c1)N1CCN(c2nc(-c3cccs3)nc3cc(Cl)ccc23)CC1 | inactive
